The entries come from a sample that favours hits as a whole.
U2OS ROS induce – raises reactive oxygen species in U2OS cancer cells | U2OS ROS induction, H2DCF-DA fluorescence | ROS induction (% of piperlongumine), % at 10 µM | 2% of 46,000 active; in the data active = ROS induction above about 79%, passing the limit was not always enough;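 also: 0% = DMSO vehicle median and 100% = reference compound median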
Numbers without * were called inactive.

SMILES	U2OS ROS induce
O=CNc1nonc1NC(=O)c1ccccc1Cl	-9.3
O=C(N/N=C/c1ccc2c(c1)CCO2)c1ccccn1	-5.8
Cc1ccc(S(=O)(=O)Nc2ccc3c(c2)C(=O)N([C@H](C)CO)C[C@H](C)[C@@H](CN(C)C(=O)Nc2ccc(C(F)(F)F)cc2)OCCCC[C@@H](C)O3)cc1	40.3
COCCCNC(=O)[C@@]1(Cc2ccccc2CN=[N+]=[N-])N=C(c2ccc(OCCCO)cc2)O[C@H]1c1ccccc1	25.6
C[C@H]1CN([C@@H](C)CO)C(=O)c2cccc(NS(=O)(=O)c3ccc(F)cc3)c2O[C@H]1CN(C)S(=O)(=O)c1cccs1	-4.5
O=C(N/N=C/c1ccc([N+](=O)[O-])o1)c1ccc(O)cc1	-5.5
COc1ccc(CN(C)C[C@H]2Oc3c(NC(=O)Nc4ccccc4)cccc3C(=O)N([C@@H](C)CO)C[C@H]2C)cc1	4.0
C[C@@H]1CN([C@@H](C)CO)C(=O)Cc2cc(NS(=O)(=O)c3ccccc3)ccc2O[C@@H]1CN(C)C(=O)Nc1cccc2ccccc12	-3.2
Cc1ccc(S(=O)(=O)Nc2cccc3c2O[C@@H](CN(C)Cc2ccc(C(=O)Nc4ccccc4N)cc2)[C@@H](C)CN([C@H](C)CO)C3=O)cc1	24.1
CC1(C)C=Cc2c(c3occc3c3oc(-c4ccccc4)cc(=O)c23)O1	223.2*
COCCOC(=O)N1C(=O)[C@@]2(c3cc(C#CCC(C(=O)OC)C(=O)OC)ccc31)[C@H](c1ccccc1OCCO)N1[C@H](c3ccccc3)[C@H](c3ccccc3)OC(=O)[C@H]1[C@@H]2C(=O)Nc1nc2ccccc2s1	11.7
CC1C(c2ccccc2)=[N+]([O-])C(C)(C)N1O (centres undefined)	19.2
C[C@@H]1CN([C@H](C)CO)C(=O)Cc2cc(NS(=O)(=O)c3cn(C)cn3)ccc2O[C@@H]1CN(C)C(=O)Nc1cccc2ccccc12	1.8
COc1cccc(C(=O)c2sc3nsc(SCc4ccccc4)c3c2N)c1	335.4*
COc1ccccc1NC(=O)CNS(=O)(=O)c1ccccc1	-4.3
CC(C)(C)c1ccc(Oc2c(C(F)(F)F)oc3cc(OCC(=O)O)ccc3c2=O)cc1	11.7
Cc1cc(-c2nc(-c3ccnn3S(=O)(=O)c3cccc(C(F)(F)F)c3)cs2)no1	28.7
C[C@@H]1CN([C@H](C)CO)C(=O)c2cc(NS(=O)(=O)c3ccc(F)cc3)ccc2O[C@@H]1CN(C)Cc1ccc2c(c1)OCO2	2.0
O=c1oc2ccc3ccccc3c2c2c1SC(C(F)(F)F)C2 (centres undefined)	-3.8
CCOC(=O)CSc1nc(N)c2c3c(sc2n1)COC(C)(C)C3	17.8
O=C(NO)c1cccc(C(=O)N/N=C/c2cn(Cc3ccccc3)c3ccccc23)c1	10.4
C[C@H](CO)N1C[C@H](C)[C@H](CN(C)S(=O)(=O)c2cccs2)Oc2ncc(C#Cc3ccc(F)cc3)cc2C1=O	11.1
C[C@@H]1CN([C@@H](C)CO)C(=O)c2cccc(NS(C)(=O)=O)c2O[C@H]1CN(C)S(=O)(=O)c1cccs1	-6.5
O=C(NCc1ccccc1)c1ccc2c(=O)n(CCC3=CCCCC3)c(=O)[nH]c2c1	44.0
CCOC(=O)c1ccc(NC(=O)CSc2nc(N)c3c4c(sc3n2)CCC4)cc1	-35.7
SMILES	U2OS ROS induce
COc1ccc([Si](C)(C)[C@@H]2[C@@H](CCO)O[C@]3(C(=O)N(Cc4ccccc4)c4ccc(NC(C)=O)cc43)[C@H]2C)cc1	66.8
COc1cccc(S(=O)(=O)N(C)C[C@@H]2Oc3ncc(C#Cc4cccc(F)c4)cc3C(=O)N([C@H](C)CO)C[C@@H]2C)c1	47.6
Cc1ccc(S(=O)(=O)Nc2ccc3c(c2)C(=O)N([C@@H](C)CO)C[C@H](C)[C@@H](CN(C)C(=O)Nc2ccccc2)O3)cc1	109.4*
O=C(Cn1nc(-c2ccc(Cl)cc2)ccc1=O)NCc1ccco1	-7.3
C[C@H]1CN([C@@H](C)CO)C(=O)c2cc(NC(=O)C3CCCCC3)ccc2O[C@H]1CN(C)Cc1ccc(C(=O)Nc2ccccc2N)cc1	2.3
C[C@@H]1CCCCO[C@@H](CN(C)CC2CC2)[C@@H](C)CN([C@H](C)CO)C(=O)c2cc(NS(=O)(=O)c3ccc(F)cc3)ccc2O1	12.5
CCNc1nc(OCC)nc(N2CCC(Cc3ccccc3)CC2)n1	58.5
COc1ccccc1NC(=O)CSc1nnc(-c2ccc(F)cc2)n1C	3.3
C=CCN1C(=O)NC(=O)/C(=C\c2cn(Cc3ccccc3)c3ccccc23)C1=O	155.1*
COCCOC(=O)N1C(=O)[C@@]2(c3cc(C#CCNC(N)=O)ccc31)[C@H](c1ccccc1OCCO)N1[C@H](c3ccccc3)[C@H](c3ccccc3)OC(=O)[C@H]1[C@@H]2C(N)=O	-3.7
COc1cc(-c2noc(-c3c(-c4ccccc4Cl)noc3C)n2)cc(OC)c1OC	117.4*
C[C@H](CO)N1C[C@H](C)[C@@H](CN(C)Cc2ccc(Oc3ccccc3)cc2)Oc2c(NC(=O)C3CC3)cccc2C1=O	84.4*
C[C@H]1CN([C@@H](C)CO)C(=O)c2cc(NC(=O)NC3CCCCC3)ccc2O[C@@H]1CN(C)Cc1ccc(-c2ccccc2)cc1	136.7*
C[C@@H]1CN([C@H](C)CO)C(=O)Cc2cc(NS(=O)(=O)c3cn(C)cn3)ccc2O[C@@H]1CN(C)S(=O)(=O)c1ccc(F)cc1	-8.4
COc1ccc(S(=O)(=O)N(C)C[C@H]2OCCCC[C@@H](C)Oc3ccc(NS(=O)(=O)c4c(C)noc4C)cc3C(=O)N([C@H](C)CO)C[C@@H]2C)cc1	11.7
O=C1O[C@@H](c2ccccc2)[C@@H](c2ccccc2)N2[C@@H](c3ccccc3OCCO)[C@]3(C(=O)Nc4ccccc43)[C@@H](C(=O)O)[C@H]12	6.0
O=c1cc(-c2ccccc2)oc2cccc(O)c12	-1.2
O=c1nc2sc3ccccc3n2c(=O)n1-c1ccccc1	69.3
Cc1ccc(S(=O)(=O)N(C)C[C@@H]2Oc3c(NC(=O)c4cc(C)nn4C)cccc3C(=O)N([C@@H](C)CO)C[C@H]2C)cc1	-5.6
C[C@H](CO)N1C[C@H](C)[C@@H](CN(C)Cc2ccc(-c3ccccc3)cc2)Oc2ccc(N(C)C)cc2C1=O	93.5*
Cc1cc(C(=O)Nc2cccc3c2O[C@@H](CN(C)Cc2ccc(Oc4ccccc4)cc2)[C@H](C)CN([C@H](C)CO)C3=O)n(C)n1	105.7*
Cc1ccc(S(=O)(=O)Nc2ccc3c(c2)C(=O)N([C@H](C)CO)C[C@H](C)[C@@H](CN(C)C(=O)Nc2cccc4ccccc24)O3)cc1	5.5
Cc1nc2c(=O)oc3ccccc3c2n1-c1ccccc1	29.3
C[C@@H]1CCCCO[C@H](CN(C)C(=O)C2CCCCC2)[C@@H](C)CN([C@H](C)CO)C(=O)c2cc(NS(=O)(=O)c3ccc(Cl)cc3)ccc2O1	35.1
CSc1sc(-c2[nH]ncc2Br)c2c1C(=O)CC(C)(C)C2	-3.0
SMILES	U2OS ROS induce
COc1ccc(CN(C)C[C@@H]2Oc3ccc(NC(=O)Nc4ccc(OC)cc4)cc3CC(=O)N([C@H](C)CO)C[C@@H]2C)cc1	-14.5
O=C(COc1ccccc1[N+](=O)[O-])Nc1cccc2ncccc12	12.6
Cc1ccc(S(=O)(=O)Nc2ccc3c(c2)C(=O)N([C@H](C)CO)C[C@H](C)[C@@H](CN(C)C)OCCCC[C@@H](C)O3)cc1	-0.4
C[C@@H]1CN([C@H](C)CO)C(=O)Cc2cc(NS(=O)(=O)c3ccc(Cl)cc3)ccc2O[C@@H]1CN(C)Cc1ccc(Oc2ccccc2)cc1	86.0*
COc1ccc(S(=O)(=O)Nc2cccc3c2O[C@@H](CN(C)Cc2ccc4c(c2)OCO4)[C@H](C)CN([C@@H](C)CO)C3=O)cc1	5.2
C[C@@H]1CN([C@H](C)CO)C(=O)Cc2cc(NS(=O)(=O)c3cn(C)cn3)ccc2O[C@H]1CN(C)C(=O)Nc1cccc2ccccc12	7.7
Cc1ccc(S(=O)(=O)Nc2ccc3c(c2)CC(=O)N([C@H](C)CO)C[C@@H](C)[C@H](CN(C)C(=O)Nc2ccc4c(c2)OCO4)O3)cc1	1.5
